This passage reports Percent Effect results from ChEMBL document CHEMBL3988442, “University of Dundee, Small-Polar-MMV Screening Library” (2021).

Holding throughout (set-up): scale not given: direction of the effect not stated beside the values
The target of test [1] is Protein translocase subunit SecA (Escherichia coli (strain K12)) (UniProt P10408). As to the kind of experiment: Assay to Identify E. coli SecA ATPase Inhibitors. As to conditions: 30 µM. It counts as functional.
Test [2] deals with T1, Ubiquitin-activating enzyme e1, putative (Leishmania donovani (strain BPK282A1)) (UniProt E9BSI1).
T1 sequence (whole entry): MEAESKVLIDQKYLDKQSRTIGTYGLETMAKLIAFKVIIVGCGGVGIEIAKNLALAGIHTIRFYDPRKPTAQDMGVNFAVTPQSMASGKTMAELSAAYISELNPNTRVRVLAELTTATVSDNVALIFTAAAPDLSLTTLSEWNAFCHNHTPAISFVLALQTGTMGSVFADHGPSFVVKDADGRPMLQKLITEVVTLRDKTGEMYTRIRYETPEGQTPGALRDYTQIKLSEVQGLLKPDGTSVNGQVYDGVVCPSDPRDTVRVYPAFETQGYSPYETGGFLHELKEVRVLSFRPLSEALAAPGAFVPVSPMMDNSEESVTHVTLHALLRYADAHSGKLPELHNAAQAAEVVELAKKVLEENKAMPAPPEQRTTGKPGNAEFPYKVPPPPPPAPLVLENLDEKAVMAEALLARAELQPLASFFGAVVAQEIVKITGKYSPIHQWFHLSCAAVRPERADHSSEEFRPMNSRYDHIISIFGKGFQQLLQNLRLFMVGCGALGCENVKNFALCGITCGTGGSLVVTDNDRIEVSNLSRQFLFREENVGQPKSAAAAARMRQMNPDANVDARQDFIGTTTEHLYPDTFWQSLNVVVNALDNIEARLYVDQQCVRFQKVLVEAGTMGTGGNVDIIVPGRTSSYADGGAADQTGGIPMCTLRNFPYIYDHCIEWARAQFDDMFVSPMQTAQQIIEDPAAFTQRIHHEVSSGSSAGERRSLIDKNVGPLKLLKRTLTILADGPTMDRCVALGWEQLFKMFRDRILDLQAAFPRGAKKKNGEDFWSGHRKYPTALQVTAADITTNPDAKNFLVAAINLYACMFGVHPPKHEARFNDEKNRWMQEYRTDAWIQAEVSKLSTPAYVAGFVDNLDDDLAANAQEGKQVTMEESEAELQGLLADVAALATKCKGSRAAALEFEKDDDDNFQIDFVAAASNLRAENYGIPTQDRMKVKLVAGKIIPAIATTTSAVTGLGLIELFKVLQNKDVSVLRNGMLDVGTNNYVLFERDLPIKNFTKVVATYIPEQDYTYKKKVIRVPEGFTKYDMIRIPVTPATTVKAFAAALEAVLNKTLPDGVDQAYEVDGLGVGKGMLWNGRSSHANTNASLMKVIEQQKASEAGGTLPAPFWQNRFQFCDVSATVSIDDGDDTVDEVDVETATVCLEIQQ
Nature of the test: Leishmania donovani Ubiquitin Activating Enzyme (LdE1). It counts as functional. The following applies: 30 µM.

The target of test [3] is AMP-activated protein kinase, AMPK (Homo sapiens) (UniProt P54646+O43741+P54619+Q9UGJ0+Q9Y478+Q13131+Q9UGI9). Nature of the test: AMP-dependent Kinase enzyme assay. An in vitro enzyme assay that detects ADP turnover that is directly proportional to AMPK activity. This uses naive AMPK that is activated during the assay with MK-8722. In kind it is functional. As to conditions: 30 µM.

Test [4] addresses Sialic acid-binding Ig-like lectin 9 (Homo sapiens) (UniProt Q9Y336). As to the kind of experiment: Hs-Siglec9 ALPHAscreen SOP 20170721. As to conditions: 10 µM. (Bead proximity is the source of the signal in Alpha formats.)
The next test deals with Trypanosoma cruzi. As to the kind of experiment: Trypanosoma cruzi phosphomannomutase and mannose-1-phosphate guanylyltransferase assay. The following applies: 10 µM. It counts as functional.
Test [5] has as its target T2, Arginase-2, mitochondrial (Homo sapiens) (UniProt P78540).
T2 sequence (whole entry): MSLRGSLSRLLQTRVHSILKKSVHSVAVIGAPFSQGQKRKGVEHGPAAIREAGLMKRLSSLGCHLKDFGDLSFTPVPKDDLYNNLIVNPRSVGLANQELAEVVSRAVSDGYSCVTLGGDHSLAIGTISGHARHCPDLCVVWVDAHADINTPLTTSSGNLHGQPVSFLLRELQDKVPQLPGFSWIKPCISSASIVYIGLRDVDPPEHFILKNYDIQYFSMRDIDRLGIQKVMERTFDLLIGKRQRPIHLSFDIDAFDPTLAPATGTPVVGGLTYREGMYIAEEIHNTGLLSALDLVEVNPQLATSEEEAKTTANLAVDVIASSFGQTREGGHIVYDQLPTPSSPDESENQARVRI
Nature of the test: in vitro enzyme assay to detect the production of urea directly proportional to the activity of Arginase II. Further: in the data most compounds retested in dose-response had high values. The following applies: 33.3 µM. It counts as functional.

The target of test [6] is T3, Proteasome subunit beta (Trypanosoma cruzi) (UniProt O96673).
T3 sequence (whole entry): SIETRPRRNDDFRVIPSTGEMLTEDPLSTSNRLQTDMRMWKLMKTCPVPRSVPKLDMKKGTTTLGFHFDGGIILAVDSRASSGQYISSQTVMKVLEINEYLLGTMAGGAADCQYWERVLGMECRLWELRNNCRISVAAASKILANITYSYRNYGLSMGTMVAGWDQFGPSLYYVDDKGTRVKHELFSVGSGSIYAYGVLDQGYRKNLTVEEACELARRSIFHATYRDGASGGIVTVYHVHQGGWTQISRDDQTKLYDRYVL
As to the kind of experiment: Trypanosoma cruzi proteasome chymotrypsin-like activity (TcProtChymo) assay. Further: in the data most compounds retested in dose-response had high values. In kind it is functional. The following applies: 9.37 µM.

Another test is filed under the species Homo sapiens. As to the kind of experiment: To identify inhibition of the IFN signalling (Jak-Stat) pathway via expression of an eGFP reporter gene under the control of an IFN-stimulated response element (ISRE) containing MxA promoter. In kind it is functional. The following applies: 30 µM.
The target of test [7] is T4, Tyrosyl-tRNA synthetase, putative (Trypanosoma cruzi (strain CL Brener)) (UniProt Q4DSP6).
T4 sequence (whole entry): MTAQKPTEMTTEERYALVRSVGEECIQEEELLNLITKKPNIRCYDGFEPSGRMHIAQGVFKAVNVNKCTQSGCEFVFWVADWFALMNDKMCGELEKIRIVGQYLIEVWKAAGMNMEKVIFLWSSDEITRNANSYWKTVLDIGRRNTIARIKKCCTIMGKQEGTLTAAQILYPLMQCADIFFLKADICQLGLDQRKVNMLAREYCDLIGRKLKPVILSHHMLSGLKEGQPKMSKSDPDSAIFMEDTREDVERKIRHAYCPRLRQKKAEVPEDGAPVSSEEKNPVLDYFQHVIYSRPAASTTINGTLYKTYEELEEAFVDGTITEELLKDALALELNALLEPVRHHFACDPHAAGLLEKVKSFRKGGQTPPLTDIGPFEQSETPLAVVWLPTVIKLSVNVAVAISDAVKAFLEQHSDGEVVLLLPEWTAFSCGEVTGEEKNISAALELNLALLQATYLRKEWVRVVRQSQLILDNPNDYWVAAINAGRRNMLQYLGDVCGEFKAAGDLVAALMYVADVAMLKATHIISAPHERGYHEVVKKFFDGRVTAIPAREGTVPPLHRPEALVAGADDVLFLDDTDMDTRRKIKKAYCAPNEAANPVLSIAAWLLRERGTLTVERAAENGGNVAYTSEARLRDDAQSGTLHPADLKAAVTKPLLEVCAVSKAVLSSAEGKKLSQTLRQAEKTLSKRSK
As to the kind of experiment: Trypanosoma cruzi tyrosyl tRNA synthetase (TcYRS) _High Tyrosine SOP. Further: in the data most compounds retested in dose-response had high values. In kind it is functional. The following applies: 30 µM.

Test [8] deals with T4, Tyrosyl-tRNA synthetase, putative (Trypanosoma cruzi (strain CL Brener)). As to the kind of experiment: Trypanosoma cruzi tyrosyl tRNA synthetase (TcYRS) SOP. The following applies: 30 µM. In kind it is functional.
Test [9] concerns the target Chromo domain-containing protein 1 (Saccharomyces cerevisiae (strain ATCC 204508 / S288c) (Baker's yeast)) (UniProt P32657). As to the kind of experiment: ScCHD-1 Enzyme Inhibition Assay. Further: in the data most compounds retested in dose-response had high values. In kind it is functional. As to conditions: 30 µM.

SMILES strings stand for the structures. For some of these results: Results with a measured potency or affinity are listed apart.

Sequence of Chromo domain-containing protein 1 (Saccharomyces cerevisiae (strain ATCC 204508 / S288c) (Baker's yeast)) (P32657 whole entry, the tested form may be a part): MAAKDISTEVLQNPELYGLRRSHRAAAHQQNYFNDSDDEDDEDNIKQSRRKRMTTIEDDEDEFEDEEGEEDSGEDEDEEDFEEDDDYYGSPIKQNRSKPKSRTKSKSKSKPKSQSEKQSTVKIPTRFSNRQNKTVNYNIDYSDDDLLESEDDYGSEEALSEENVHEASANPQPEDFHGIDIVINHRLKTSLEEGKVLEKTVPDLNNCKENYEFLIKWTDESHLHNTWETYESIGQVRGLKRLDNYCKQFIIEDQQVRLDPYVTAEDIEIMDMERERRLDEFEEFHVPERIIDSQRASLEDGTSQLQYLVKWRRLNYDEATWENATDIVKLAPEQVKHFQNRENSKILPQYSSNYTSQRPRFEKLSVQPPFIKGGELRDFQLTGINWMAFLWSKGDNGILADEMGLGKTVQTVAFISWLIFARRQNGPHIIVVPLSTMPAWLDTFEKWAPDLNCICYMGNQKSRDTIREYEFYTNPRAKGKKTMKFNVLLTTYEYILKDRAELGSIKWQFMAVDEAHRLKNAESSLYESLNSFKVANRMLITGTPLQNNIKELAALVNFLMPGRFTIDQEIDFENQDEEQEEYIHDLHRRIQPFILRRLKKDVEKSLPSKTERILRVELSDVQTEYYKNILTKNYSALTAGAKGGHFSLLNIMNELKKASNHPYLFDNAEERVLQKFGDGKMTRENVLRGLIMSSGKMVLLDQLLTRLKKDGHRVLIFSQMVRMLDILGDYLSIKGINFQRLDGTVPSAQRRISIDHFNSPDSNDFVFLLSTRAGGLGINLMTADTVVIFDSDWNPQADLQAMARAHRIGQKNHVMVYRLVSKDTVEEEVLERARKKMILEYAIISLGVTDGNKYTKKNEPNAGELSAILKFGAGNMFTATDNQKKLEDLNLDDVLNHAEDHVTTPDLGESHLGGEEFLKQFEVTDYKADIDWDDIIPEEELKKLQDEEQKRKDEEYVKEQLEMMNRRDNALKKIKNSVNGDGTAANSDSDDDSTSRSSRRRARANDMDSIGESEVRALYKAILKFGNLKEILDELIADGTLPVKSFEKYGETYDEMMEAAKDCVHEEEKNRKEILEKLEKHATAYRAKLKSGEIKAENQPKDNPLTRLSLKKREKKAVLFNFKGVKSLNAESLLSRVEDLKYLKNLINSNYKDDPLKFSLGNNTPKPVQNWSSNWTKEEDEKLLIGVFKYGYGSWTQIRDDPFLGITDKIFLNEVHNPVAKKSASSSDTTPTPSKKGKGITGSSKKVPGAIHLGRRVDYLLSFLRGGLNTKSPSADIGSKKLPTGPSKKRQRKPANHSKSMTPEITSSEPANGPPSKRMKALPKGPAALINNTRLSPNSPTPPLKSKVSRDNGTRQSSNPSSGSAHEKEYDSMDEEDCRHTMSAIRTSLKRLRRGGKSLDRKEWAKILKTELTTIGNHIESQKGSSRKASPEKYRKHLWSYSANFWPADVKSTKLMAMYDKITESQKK
Sequence of Protein translocase subunit SecA (Escherichia coli (strain K12)) (P10408 whole entry): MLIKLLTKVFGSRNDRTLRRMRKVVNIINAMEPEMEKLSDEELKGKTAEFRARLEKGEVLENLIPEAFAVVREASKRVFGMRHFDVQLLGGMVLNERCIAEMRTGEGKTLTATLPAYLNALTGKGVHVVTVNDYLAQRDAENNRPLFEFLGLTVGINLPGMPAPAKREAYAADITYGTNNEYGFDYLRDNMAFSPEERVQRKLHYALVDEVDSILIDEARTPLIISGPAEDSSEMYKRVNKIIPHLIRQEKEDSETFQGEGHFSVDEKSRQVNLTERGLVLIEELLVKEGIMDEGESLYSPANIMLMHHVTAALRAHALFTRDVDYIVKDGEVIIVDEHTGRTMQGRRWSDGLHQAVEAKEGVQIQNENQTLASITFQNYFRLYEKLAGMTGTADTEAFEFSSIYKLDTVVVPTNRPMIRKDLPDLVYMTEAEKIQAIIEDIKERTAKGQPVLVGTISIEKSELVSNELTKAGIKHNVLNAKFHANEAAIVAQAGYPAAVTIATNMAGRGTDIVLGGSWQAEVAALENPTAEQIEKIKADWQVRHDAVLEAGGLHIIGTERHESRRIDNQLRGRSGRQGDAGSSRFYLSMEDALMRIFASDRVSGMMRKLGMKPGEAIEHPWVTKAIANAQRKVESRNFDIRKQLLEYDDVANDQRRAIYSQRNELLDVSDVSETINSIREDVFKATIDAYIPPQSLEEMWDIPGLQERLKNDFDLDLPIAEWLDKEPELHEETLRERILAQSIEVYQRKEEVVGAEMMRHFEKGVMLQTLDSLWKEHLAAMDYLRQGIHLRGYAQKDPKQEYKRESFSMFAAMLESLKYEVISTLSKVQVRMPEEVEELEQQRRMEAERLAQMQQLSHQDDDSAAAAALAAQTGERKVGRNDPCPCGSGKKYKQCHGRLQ
Sequence of Sialic acid-binding Ig-like lectin 9 (Homo sapiens) (Q9Y336 whole entry): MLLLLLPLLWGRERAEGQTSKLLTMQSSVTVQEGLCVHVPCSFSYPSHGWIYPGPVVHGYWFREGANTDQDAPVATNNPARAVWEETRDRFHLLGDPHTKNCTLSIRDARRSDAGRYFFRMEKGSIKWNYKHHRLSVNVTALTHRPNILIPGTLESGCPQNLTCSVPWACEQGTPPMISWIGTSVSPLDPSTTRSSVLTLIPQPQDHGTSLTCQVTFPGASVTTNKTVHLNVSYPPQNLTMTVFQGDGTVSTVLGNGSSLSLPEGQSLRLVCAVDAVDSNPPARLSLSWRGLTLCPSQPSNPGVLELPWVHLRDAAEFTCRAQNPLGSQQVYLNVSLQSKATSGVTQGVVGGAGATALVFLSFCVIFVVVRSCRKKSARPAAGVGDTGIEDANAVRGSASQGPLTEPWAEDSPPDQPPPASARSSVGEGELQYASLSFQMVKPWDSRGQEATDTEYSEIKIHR

`Cc1n[nH]c(C)c1NC(=O)CN1CCOC(Cn2cccn2)C1` (stereo not drawn): the Percent Effect in test [1] is -4.71%; in test [2] it was 2.6%; in test [3] it was 7.29%; in test [4] it was -4.25%; with Trypanosoma cruzi, 6.95%; in test [5] it was -4%. The Percent Effect is 8.16% in test [6]; 10.5% in the test listed under Homo sapiens; 3.81% in test [7]; 9.41% in [8]; -16.3% in test [9].

For `CC(Cn1cccn1)NC(=O)CCc1ccc(S(N)(=O)=O)cc1` (stereo not drawn), the Percent Effect in test [1] was -7.11%; in [2], 18.2%; in test [3], -0.578%; in test [4], 3.31%; with Trypanosoma cruzi it was 6.37%; in test [5], -2.74%. For the same compound, the Percent Effect in test [6] is 7.03%; in the test filed under Homo sapiens it was 11%; in [7], 6.67%; in [8], 23.5%; in test [9], -9.46%.

Take `O=C(O)c1cc(NS(=O)(=O)c2cccc(Cl)c2F)ccc1Cl`: the Percent Effect was -7.65% in test [1]; 2.6% in test [2]; 4.08% in [3]; 1.53% in test [4]; -5.8% in the test on Trypanosoma cruzi; -2.13% in test [5]. Besides, the Percent Effect in test [6] is 5.57%; in the test listed under Homo sapiens, 23.4%; in test [7] it was -11.7%; in test [8], -12.2%; in test [9], -3.44%.

Consider `Cc1nc(CN2CCOCC3(CCN(c4cccnc4)CC3)C2)cs1`, for which the Percent Effect in test [1] is -4.45%; in [2] it was 5.41%; in [3], 0.402%; in test [4], -0.618%; with Trypanosoma cruzi, -2.34%; in [5], 2.08%. Moreover, the Percent Effect in [6] turned out to be 14.4%; in the test listed under Homo sapiens, 4.77%; in test [7] it was 3.96%; in [8], 11%; in [9], 3.31%.

On to `O=C(NCCO)C1(Cc2cc(-c3ccc(F)cc3F)no2)CCOCC1`, for which the Percent Effect is -2.99% in [1]; 12.2% in test [2]; 14.6% in [3]; -1.56% in test [4]; 0.988% with Trypanosoma cruzi; 1.16% in [5]. Also, the Percent Effect in [6] is 15.8%; in the test listed under Homo sapiens, 23.3%; in [7], 0%; in test [8], 6.49%; in test [9] it was -16.7%.

Turning to `Fc1ccc(CN2CCCC(Cn3cncn3)C2)c2ncccc12` (stereo not drawn), the Percent Effect in test [1] is -5.33%; in test [2], 5.2%; in [3], -0.904%; in test [4], 8.63%; in the test on Trypanosoma cruzi it was 1.67%; in [5] it was -1.38%. The Percent Effect in test [6] was 12.2%; in the test filed under Homo sapiens, -1.67%; in test [7], 5.38%; in test [8], 11.1%; in test [9], 1.09%.

Consider `O=C(c1n[nH]c2c1CCN(Cc1nccs1)C2)N1CCCC1`, for which the Percent Effect in test [1] is -4.94%; in test [2] it was 5.41%; in [3], -4.39%; in test [4] it was 22.5%; in the test on Trypanosoma cruzi, 4.4%; in [5], 0.744%. The Percent Effect in [6] is 8.33%; in the test filed under Homo sapiens, -0.319%; in test [7], 5.38%; in [8], 6.17%; in test [9], -10.3%.

`Cn1nnc2cc(C(=O)N3CCCC3Cc3ccccc3)ccc21` (stereo not drawn): the Percent Effect was -4.28% in [1]; 2.74% in [2]; 2.56% in test [3]; 2.89% in [4]; 4.11% in the test with Trypanosoma cruzi; -3.18% in [5]. Besides, the Percent Effect was 5.68% in test [6]; 7.53% in the test listed under Homo sapiens; 0% in [7]; 5% in [8]; -4.61% in [9].
